Assay results as given in the supplement of paper PMC11732987, “Enantioselective OTUD7B fragment discovery through chemoproteomics screening and high-throughput optimisation” (Communications Chemistry, 2025).

Legend:
Assay in all cases: log2 ratio of Biotin-Ahx-Ub-VS probe labelling (fragment/DMSO); higher = less target engagement (more negative = stronger competition), active = hit call of the paper (q ≤ 0.05, log2 ratio ≤ -1)
Settings in all cases: compound concentration: 200 uM; treatment time: 3 h
[1] = target: T1, USP42 (UniProt Q9H9J4)
T1 sequence (whole entry): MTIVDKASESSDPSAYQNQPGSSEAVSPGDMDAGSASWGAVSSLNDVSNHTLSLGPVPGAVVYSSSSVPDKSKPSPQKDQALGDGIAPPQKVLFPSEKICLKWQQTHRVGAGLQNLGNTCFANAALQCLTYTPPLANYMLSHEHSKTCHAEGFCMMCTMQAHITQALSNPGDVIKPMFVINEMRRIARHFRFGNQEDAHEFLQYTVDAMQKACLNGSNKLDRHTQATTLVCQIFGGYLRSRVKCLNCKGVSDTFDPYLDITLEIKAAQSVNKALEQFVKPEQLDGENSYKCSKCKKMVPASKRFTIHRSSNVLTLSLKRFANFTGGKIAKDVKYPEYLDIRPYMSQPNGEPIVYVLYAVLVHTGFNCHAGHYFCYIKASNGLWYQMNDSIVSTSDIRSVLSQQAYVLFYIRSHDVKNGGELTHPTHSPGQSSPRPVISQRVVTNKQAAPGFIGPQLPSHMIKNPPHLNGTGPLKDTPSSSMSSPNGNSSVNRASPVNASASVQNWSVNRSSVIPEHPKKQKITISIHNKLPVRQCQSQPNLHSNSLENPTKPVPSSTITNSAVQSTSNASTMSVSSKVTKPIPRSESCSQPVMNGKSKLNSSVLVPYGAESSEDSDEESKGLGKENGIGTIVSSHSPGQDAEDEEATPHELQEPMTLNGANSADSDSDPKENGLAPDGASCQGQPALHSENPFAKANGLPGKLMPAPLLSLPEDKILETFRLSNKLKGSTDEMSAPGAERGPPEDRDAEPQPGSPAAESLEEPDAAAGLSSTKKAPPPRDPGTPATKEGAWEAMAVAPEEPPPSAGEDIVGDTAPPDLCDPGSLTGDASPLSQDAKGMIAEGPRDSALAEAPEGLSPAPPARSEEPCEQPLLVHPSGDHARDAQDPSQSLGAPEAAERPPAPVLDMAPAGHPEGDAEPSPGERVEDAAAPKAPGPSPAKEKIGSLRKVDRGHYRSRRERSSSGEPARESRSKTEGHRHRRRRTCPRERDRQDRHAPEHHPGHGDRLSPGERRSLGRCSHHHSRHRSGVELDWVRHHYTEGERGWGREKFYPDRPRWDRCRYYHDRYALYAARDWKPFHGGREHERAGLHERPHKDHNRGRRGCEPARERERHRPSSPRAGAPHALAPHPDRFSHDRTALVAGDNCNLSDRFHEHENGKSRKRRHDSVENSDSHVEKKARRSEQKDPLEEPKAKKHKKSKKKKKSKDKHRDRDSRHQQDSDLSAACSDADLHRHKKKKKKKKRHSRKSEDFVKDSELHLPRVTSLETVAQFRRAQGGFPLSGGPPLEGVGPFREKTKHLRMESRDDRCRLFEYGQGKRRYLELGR
Outline: (§1)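 In triplicate, 495 µg of HEK293T lysate per sample was incubated with fragment at 200 µM or vehicle for 3 h. Biotin-Ahx-Ub-VS was then added to 0.5 µM final for 1 h, and labelled DUBs were captured with NeutrAvidin, digested with LysC and trypsin, and measured by diaPASEF LC-MS/MS. Data are average log2 fragment/vehicle ratios by unpaired t-test from global-median-normalised Spectronaut label-free quantities, restricted to proteins with ≥2 unique peptides.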

[2] = target: USP46 (UniProt P62068)
Sequence of USP46 (P62068 whole entry): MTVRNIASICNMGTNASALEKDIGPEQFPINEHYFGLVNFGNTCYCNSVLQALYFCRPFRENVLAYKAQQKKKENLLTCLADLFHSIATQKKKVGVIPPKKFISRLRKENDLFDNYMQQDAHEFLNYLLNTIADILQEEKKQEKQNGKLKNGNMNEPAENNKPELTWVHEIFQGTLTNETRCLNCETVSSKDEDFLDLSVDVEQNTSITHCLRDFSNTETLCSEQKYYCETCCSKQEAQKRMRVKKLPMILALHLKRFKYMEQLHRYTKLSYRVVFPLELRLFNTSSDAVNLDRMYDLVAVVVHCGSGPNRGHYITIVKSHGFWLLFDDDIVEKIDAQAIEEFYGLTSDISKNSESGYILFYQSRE
Outline: as §1

[3] = target: T2, USP47 (UniProt Q96K76)
T2 sequence (whole entry): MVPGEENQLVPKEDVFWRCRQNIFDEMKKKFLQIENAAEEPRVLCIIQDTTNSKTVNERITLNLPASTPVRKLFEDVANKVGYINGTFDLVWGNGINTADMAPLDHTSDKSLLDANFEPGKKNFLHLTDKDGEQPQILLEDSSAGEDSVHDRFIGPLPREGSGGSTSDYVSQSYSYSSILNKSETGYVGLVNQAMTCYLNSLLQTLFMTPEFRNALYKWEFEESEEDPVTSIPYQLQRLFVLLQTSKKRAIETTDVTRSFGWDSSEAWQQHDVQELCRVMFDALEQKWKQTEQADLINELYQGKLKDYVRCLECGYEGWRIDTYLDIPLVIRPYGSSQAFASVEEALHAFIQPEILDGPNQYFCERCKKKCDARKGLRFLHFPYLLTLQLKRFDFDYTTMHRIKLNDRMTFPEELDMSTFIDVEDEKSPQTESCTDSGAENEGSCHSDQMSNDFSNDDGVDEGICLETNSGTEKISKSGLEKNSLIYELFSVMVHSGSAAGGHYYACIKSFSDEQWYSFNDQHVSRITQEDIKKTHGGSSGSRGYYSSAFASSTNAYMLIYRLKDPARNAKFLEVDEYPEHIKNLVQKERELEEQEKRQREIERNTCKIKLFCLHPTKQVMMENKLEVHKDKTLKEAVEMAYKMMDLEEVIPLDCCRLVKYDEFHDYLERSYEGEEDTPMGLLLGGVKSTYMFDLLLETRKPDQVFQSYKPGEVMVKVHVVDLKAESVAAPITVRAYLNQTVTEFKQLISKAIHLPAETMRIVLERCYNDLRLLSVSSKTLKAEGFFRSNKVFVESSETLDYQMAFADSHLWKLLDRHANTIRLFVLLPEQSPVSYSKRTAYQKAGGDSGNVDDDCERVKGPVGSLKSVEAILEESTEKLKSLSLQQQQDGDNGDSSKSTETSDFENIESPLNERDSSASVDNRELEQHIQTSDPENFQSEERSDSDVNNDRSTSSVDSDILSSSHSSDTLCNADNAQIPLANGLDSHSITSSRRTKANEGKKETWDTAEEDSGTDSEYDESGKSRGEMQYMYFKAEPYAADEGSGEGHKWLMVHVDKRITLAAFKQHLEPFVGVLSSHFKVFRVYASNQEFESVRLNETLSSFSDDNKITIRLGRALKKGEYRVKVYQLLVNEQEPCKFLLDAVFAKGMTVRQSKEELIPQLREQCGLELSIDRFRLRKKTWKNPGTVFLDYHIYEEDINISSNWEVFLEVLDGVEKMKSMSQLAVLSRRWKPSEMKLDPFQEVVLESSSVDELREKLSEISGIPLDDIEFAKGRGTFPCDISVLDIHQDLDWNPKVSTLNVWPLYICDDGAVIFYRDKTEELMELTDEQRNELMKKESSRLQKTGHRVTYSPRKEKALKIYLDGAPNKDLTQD
Outline: as §1

[4] = target: T3, USP48 (UniProt Q86UV5)
T3 sequence (whole entry): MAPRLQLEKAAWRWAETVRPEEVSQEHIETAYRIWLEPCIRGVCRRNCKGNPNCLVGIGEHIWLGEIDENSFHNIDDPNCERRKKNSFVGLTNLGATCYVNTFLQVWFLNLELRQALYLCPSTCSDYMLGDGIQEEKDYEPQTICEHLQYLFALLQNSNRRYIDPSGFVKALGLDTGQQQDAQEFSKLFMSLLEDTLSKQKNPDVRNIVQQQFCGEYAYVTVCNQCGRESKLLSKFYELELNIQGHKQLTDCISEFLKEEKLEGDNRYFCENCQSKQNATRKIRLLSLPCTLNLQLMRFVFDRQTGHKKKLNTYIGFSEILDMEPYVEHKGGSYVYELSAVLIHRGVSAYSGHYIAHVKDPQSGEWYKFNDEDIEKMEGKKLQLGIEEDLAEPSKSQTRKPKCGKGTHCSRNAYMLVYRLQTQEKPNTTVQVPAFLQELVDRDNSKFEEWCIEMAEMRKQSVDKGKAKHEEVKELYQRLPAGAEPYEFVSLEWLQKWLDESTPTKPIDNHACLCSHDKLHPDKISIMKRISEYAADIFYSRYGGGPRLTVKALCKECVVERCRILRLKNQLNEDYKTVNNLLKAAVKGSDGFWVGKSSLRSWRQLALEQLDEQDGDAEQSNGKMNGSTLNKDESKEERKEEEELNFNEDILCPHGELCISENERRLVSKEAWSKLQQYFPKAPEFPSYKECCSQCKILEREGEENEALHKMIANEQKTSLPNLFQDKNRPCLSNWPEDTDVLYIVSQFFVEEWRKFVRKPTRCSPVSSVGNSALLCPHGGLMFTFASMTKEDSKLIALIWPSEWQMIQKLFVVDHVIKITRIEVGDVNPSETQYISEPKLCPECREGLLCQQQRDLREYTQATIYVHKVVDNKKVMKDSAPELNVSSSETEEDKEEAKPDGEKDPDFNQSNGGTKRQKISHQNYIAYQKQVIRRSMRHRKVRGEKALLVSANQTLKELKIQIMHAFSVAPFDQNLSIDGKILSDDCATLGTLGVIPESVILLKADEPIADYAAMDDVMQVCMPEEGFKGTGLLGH
Outline: as §1

[5] = target: T4, USP5 (UniProt P45974)
T4 sequence (whole entry): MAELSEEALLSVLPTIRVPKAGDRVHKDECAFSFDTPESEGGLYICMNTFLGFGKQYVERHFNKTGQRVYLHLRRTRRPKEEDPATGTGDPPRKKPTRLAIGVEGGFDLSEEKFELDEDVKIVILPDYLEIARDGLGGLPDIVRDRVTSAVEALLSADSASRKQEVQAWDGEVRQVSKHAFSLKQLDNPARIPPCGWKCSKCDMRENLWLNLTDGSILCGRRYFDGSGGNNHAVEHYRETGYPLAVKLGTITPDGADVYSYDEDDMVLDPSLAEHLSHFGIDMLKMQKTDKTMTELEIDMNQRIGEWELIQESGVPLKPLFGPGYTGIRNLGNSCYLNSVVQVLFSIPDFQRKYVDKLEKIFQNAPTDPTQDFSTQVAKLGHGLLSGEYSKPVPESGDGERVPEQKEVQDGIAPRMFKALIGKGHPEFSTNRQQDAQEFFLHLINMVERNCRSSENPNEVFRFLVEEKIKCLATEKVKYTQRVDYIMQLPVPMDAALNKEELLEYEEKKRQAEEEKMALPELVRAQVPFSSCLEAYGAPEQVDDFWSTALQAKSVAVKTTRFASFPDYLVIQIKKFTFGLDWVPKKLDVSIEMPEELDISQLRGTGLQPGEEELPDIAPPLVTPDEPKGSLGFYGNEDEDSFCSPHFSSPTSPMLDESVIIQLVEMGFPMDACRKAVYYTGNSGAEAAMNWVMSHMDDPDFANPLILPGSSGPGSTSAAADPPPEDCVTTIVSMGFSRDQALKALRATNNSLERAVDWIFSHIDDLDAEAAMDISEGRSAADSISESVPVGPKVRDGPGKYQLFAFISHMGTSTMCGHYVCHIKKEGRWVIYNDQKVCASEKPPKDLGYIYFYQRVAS
Outline: as §1

[6] = target: USP54 (UniProt Q70EL1)
Sequence of USP54 (Q70EL1 whole entry): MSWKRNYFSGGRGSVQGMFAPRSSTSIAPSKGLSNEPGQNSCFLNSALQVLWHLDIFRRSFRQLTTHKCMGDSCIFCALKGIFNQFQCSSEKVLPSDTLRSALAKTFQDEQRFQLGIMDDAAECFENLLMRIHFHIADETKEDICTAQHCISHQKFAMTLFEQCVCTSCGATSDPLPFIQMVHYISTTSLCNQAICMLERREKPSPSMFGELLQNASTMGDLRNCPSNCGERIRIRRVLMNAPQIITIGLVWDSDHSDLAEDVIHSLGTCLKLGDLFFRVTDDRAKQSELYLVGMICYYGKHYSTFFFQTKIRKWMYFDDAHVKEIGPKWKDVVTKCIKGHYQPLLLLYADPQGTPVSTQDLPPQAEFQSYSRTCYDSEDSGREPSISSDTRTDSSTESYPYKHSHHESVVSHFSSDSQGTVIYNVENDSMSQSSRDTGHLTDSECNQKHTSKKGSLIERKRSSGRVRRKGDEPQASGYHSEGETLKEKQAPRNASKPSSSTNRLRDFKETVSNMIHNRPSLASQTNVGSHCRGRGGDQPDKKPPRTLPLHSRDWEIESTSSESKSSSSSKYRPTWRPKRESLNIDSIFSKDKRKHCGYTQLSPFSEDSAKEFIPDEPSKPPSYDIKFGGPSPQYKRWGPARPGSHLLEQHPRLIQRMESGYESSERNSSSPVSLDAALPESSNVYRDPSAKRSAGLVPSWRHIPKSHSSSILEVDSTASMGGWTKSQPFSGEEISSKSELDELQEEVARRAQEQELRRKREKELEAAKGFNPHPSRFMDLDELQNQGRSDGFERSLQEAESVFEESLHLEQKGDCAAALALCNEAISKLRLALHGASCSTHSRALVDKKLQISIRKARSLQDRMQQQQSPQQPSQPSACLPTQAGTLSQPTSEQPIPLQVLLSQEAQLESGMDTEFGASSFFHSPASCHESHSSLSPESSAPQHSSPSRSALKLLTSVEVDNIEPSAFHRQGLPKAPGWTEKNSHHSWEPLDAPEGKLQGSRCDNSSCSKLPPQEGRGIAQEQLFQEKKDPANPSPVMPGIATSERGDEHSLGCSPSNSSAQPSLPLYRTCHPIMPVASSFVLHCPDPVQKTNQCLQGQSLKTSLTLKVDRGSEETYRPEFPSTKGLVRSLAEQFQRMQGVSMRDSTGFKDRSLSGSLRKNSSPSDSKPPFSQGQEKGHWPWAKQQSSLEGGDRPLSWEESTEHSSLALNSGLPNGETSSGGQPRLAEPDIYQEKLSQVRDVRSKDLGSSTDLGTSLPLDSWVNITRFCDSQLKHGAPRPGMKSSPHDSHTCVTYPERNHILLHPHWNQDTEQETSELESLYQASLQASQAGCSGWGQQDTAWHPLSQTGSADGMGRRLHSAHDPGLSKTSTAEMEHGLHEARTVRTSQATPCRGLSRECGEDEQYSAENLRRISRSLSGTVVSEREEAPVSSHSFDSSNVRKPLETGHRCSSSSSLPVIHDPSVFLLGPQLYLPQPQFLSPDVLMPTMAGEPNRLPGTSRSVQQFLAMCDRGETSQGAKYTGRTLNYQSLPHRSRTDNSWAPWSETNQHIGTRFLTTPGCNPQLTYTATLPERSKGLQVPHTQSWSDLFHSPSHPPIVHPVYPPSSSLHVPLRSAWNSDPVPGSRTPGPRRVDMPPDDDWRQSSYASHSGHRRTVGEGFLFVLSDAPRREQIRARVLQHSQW
Outline: as §1

[7] = target: USP7 (UniProt Q93009)
Outline: as §1

[8] = target: T5, USP8 (UniProt P40818)
T5 sequence (whole entry): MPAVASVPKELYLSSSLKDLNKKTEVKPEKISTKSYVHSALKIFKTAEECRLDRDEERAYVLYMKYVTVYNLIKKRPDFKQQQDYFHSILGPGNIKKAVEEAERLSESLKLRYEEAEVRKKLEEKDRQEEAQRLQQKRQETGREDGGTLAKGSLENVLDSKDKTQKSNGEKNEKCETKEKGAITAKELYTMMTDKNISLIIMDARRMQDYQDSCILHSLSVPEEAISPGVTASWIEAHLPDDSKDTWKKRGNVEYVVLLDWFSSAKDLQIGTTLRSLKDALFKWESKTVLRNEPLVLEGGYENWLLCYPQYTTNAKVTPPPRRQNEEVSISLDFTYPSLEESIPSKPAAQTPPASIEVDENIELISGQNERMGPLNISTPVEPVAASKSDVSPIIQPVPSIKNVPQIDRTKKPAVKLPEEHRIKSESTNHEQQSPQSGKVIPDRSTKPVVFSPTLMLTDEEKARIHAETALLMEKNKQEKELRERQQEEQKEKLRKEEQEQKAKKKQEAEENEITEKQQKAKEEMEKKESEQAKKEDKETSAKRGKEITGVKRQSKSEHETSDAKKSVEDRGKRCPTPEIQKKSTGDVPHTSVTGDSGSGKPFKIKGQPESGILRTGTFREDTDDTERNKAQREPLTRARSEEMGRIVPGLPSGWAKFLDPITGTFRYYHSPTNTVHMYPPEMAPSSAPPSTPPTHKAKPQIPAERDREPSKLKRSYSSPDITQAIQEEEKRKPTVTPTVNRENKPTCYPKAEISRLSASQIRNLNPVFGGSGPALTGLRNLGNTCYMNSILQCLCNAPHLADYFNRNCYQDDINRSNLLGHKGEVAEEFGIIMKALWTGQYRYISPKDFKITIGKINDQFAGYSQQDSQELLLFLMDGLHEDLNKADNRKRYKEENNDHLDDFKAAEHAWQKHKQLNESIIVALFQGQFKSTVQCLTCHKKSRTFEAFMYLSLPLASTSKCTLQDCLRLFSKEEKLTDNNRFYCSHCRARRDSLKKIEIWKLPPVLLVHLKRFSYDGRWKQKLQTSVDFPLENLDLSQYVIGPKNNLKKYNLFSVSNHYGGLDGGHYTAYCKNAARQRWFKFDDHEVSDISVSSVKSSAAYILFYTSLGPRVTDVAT
Outline: as §1

[9] = target: USP9X (UniProt Q93008)
Sequence of USP9X (Q93008 whole entry): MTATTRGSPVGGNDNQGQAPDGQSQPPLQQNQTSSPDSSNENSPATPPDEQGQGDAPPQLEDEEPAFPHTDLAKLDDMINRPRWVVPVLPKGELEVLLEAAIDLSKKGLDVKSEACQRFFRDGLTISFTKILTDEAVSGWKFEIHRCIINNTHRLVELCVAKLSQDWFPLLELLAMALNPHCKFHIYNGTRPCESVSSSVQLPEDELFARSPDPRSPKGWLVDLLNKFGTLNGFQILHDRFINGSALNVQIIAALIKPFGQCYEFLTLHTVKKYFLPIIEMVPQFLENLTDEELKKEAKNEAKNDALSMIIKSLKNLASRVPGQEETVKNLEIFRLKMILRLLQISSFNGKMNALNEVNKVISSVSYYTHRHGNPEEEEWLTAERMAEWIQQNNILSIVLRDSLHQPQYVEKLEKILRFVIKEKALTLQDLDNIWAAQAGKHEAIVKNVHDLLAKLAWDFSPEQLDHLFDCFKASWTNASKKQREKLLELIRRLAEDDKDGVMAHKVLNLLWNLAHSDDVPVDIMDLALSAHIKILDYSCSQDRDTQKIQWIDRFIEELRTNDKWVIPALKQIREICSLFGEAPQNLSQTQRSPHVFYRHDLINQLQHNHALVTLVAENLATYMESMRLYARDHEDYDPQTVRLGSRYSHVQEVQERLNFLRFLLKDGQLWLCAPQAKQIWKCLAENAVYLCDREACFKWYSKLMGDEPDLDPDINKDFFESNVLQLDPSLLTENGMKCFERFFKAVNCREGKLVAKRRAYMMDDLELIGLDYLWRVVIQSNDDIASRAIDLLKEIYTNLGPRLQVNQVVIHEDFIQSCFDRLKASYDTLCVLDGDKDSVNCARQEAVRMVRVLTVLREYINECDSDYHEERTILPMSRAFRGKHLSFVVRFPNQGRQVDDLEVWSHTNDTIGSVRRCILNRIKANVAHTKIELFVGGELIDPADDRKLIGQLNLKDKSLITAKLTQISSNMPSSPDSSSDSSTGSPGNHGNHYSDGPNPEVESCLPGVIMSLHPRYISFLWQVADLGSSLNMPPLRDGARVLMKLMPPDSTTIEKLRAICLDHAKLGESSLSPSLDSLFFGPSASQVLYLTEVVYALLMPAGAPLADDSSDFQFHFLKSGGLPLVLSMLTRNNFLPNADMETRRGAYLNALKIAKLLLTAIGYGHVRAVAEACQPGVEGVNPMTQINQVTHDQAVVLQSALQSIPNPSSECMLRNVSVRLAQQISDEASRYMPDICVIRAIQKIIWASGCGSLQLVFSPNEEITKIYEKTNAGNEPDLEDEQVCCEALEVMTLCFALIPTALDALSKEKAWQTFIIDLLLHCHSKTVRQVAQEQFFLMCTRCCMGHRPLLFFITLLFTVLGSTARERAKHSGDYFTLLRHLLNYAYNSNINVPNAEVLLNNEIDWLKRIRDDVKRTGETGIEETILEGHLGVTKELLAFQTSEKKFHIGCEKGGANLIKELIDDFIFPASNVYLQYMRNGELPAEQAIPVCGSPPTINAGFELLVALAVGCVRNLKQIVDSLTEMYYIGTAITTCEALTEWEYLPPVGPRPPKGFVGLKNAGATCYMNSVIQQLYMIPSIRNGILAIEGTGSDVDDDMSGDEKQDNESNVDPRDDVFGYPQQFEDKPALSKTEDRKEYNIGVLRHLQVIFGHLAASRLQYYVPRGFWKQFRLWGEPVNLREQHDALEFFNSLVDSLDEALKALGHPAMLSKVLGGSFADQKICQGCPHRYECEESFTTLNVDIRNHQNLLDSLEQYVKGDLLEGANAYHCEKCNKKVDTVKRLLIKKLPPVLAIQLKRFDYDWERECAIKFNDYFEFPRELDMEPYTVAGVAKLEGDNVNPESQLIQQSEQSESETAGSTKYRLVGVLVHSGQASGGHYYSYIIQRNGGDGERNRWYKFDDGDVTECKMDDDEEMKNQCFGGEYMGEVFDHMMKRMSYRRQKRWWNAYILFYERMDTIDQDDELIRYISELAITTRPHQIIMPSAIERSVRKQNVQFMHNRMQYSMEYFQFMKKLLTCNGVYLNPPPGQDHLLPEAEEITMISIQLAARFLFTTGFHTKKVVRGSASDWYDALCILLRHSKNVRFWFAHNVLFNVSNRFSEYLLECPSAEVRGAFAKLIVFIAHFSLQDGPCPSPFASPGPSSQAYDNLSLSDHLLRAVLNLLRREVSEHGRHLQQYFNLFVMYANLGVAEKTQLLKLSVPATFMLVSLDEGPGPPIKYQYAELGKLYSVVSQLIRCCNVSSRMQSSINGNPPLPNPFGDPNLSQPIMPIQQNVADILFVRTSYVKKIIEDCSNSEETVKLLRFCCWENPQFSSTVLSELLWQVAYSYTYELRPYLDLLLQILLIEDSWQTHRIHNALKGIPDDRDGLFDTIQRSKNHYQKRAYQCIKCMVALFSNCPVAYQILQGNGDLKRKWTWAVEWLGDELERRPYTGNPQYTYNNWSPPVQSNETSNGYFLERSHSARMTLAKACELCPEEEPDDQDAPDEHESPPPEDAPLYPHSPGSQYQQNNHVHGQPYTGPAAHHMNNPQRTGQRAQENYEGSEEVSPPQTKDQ
Outline: as §1

[10] = target: UniProt O00487
Sequence of UniProt O00487 (O00487 whole entry): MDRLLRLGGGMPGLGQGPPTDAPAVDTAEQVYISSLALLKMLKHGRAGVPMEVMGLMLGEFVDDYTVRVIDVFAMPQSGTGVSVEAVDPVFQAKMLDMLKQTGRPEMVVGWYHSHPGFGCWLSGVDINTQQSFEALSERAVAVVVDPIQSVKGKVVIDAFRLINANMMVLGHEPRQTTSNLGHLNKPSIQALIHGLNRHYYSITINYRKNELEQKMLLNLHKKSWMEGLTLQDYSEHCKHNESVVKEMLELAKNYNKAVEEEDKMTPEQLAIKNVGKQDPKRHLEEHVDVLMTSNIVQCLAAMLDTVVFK
Outline: as §1

Measured: log2 ratio of Biotin-Ahx-Ub-VS probe labelling

Cc1ccc2nnc(CNC(=O)CCl)n2c1
inactive: [1] 0.336 | [2] -0.000756 | [3] 0.13 | [4] -0.0762 | [5] 0.114 | [6] 0.357 | [7] 0.0284 | [8] 0.28 | [9] 0.0675 | [10] -0.0931
